Test system: PPARg homodimer (NR concentration 180 nM)
Assay: PBM binding z-score (relative to random genomic background probes); higher = stronger binding; sequences stand for … in GC…GCGATTGACAGCGTAGAATGAAGG
Method in brief: (§1)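 On custom Agilent 4×180K arrays, double-stranded probes with 34-nt variable regions carried direct-repeat seeds, single-nucleotide variants, half-site ablations or random human genomic background. Ligand-free nuclear receptor dimers were applied for 1 h, and binding was read with antibodies against each partner (one per run). Binding z-scores come from regression-normalized fluorescence, with the random background probes as reference.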

Sequence | PBM binding z-score
ACTCGGAGTACAAAGGTCAGAGCTACGCCAGTGA | 3.32
GCTCGCAGGACAAGGTCAGAGCTTTGTCCGTAGA | -0.0307
ATCGAAAGGTCGAAGGTGAGTATCCCCACCCGAA | 1.12
GTACCAAGGTGAATAGGTCGTTGAGGAGTAGGCG | 1.24
CCTACTGGGCCAAAAAGGTCATTGGTGCCGATAA | 3.28
ACTATTAGTTGAGACGAGGGGAACCGATAGGTTG | -0.148
TCAGACAGGTGAAGGTAACTTAGGTACGCAGTCG | 1.08
GCCAGCAGGCCATTTGGGTCACTCAATGACGGGC | -0.218
GCTATTAGTTGAAAGGGCAACTGAATGATTCTCG | 1.34
TAGCCTAGGTCAAATCGGGCCAGTATACGCTATA | 1.68
CAAACTAGGTCATCGGAAGGTCAAAGTCCGCATG | 5.96
GGAACTAGGGCATTCGAGTTGATAGCATGGCGAT | 0.796
TCTTGAAGATCAACAGGAGGTTAAGAAAGATCGA | 0.165
ACAGACAGGTGAGTGAAGGTATCTCAGCTGGACG | -0.226
CAAACTAGGTCAAGCTCAAAGTCGGTTTGTGCCA | 1.52
AATACAGGGTCATCGTAGCCCAGAGTACGCACAG | 2.47
CCTGCTAGGTCATGGTAAGCTAATCTACAGTATG | 1.24
GCTAGCAGGCCATTTGGGTCACTCAGTGACGGGC | -0.213
TCAGACAGGTGAAGATAACTCAGGTACGCAGTCG | 0.861
CCAGACAGGTGAGAAGGTAACTTAGCCTCGATTA | 1.19

Sequence | PBM binding z-score
TAGCCTAGGTCATGCGGTCCAGTATAGTGTCGGC | 0.743
ACTAGTTGGTCAGCGGAGGTCACACACAATTCGG | 3.06
TGAATGAGGTTAAAGATCACGGAACGTGGCGTCG | 0.7
TATACAGGGTCAAAGGCCAGGGTACGAATGTCGA | 2.3
CCTTACGGGACACGAGGTTATAGCACGACGAGCG | 0.721
CTACCAAGGTGAACAAGGTCGTTGAATACTATTC | 0.802
CCGACTGGGACAAGGTTACCATAACGCACAGCCA | 0.825
CCTAGTTGGTCAAGTTCACACACGCTATAGGTAC | 2.59
ATTAGCAGGCCAAGTTTGGGTCACTCAAACAAAG | 0.531
GATACAGGGTCACGGCCAGAGTACGCGTATTGAT | 2.36
GCTAGCAGGCCATTTGGGTCGCTCAATGACGGGC | -1.01
TCTAGCAGGCCAGAGGCTCACTCAAGAGGTACGG | -1.71
ATCGAAAGGTCGAAGCTGAGTATACCCACCCGAA | 1.49
CATTCAGGGTCAGCTAGGCCAGAGTAGGGACGGC | 1.47
TTTGCTAGGTCAGTTGGTCAGCTAACGAGCTGCC | 0.648
ACAGACAGGTGCTGAAGGTAACTCAGGCTATCAT | -0.279
AGAAGGAGGTTAAGATCAGGGAAACAGAATACAT | 2.06
AGAATGAGGTTAAGATCAGGCAAACAGAATACAT | 0.518
CCTACTGGGCCAACGTCATTGATCAGTCAAAGCA | 0.534
GCTAGCAGGCCGTTTGGGTCACTCAATGACGGGC | -0.598

Test system: PXR:RXRa (NR concentration 270 nM, RXRa partner concentration 90 nM)
Assay: as above
Method in brief: as §1

Sequence | PBM binding z-score
ACTCGGAGTACAAAGGTCAGAGCTACGCCAGTGA | 4.1
GCTCGCAGGACAAGGTCAGAGCTTTGTCCGTAGA | 1.35
ATCGAAAGGTCGAAGGTGAGTATCCCCACCCGAA | 2.87
GTACCAAGGTGAATAGGTCGTTGAGGAGTAGGCG | 0.61
CCTACTGGGCCAAAAAGGTCATTGGTGCCGATAA | 4.9
ACTATTAGTTGAGACGAGGGGAACCGATAGGTTG | -0.0512
TCAGACAGGTGAAGGTAACTTAGGTACGCAGTCG | 0.989
GCCAGCAGGCCATTTGGGTCACTCAATGACGGGC | 0.499
GCTATTAGTTGAAAGGGCAACTGAATGATTCTCG | 0.933
TAGCCTAGGTCAAATCGGGCCAGTATACGCTATA | 2.95
CAAACTAGGTCATCGGAAGGTCAAAGTCCGCATG | 5.37
GGAACTAGGGCATTCGAGTTGATAGCATGGCGAT | 1.44
TCTTGAAGATCAACAGGAGGTTAAGAAAGATCGA | 0.962
ACAGACAGGTGAGTGAAGGTATCTCAGCTGGACG | -0.609
CAAACTAGGTCAAGCTCAAAGTCGGTTTGTGCCA | 1.38
AATACAGGGTCATCGTAGCCCAGAGTACGCACAG | 4.07
CCTGCTAGGTCATGGTAAGCTAATCTACAGTATG | 1.15
GCTAGCAGGCCATTTGGGTCACTCAGTGACGGGC | 0.3
TCAGACAGGTGAAGATAACTCAGGTACGCAGTCG | 0.46
CCAGACAGGTGAGAAGGTAACTTAGCCTCGATTA | -0.169

Sequence | PBM binding z-score
TAGCCTAGGTCATGCGGTCCAGTATAGTGTCGGC | 1.77
ACTAGTTGGTCAGCGGAGGTCACACACAATTCGG | 4.99
TGAATGAGGTTAAAGATCACGGAACGTGGCGTCG | 2.94
TATACAGGGTCAAAGGCCAGGGTACGAATGTCGA | 4.41
CCTTACGGGACACGAGGTTATAGCACGACGAGCG | 0.701
CTACCAAGGTGAACAAGGTCGTTGAATACTATTC | 2.75
CCGACTGGGACAAGGTTACCATAACGCACAGCCA | 0.206
CCTAGTTGGTCAAGTTCACACACGCTATAGGTAC | 3.63
ATTAGCAGGCCAAGTTTGGGTCACTCAAACAAAG | 0.924
GATACAGGGTCACGGCCAGAGTACGCGTATTGAT | 4.75
GCTAGCAGGCCATTTGGGTCGCTCAATGACGGGC | -0.81
TCTAGCAGGCCAGAGGCTCACTCAAGAGGTACGG | -0.83
ATCGAAAGGTCGAAGCTGAGTATACCCACCCGAA | 2.27
CATTCAGGGTCAGCTAGGCCAGAGTAGGGACGGC | 2.74
TTTGCTAGGTCAGTTGGTCAGCTAACGAGCTGCC | 0.0416
ACAGACAGGTGCTGAAGGTAACTCAGGCTATCAT | -0.445
AGAAGGAGGTTAAGATCAGGGAAACAGAATACAT | 1.5
AGAATGAGGTTAAGATCAGGCAAACAGAATACAT | 1.33
CCTACTGGGCCAACGTCATTGATCAGTCAAAGCA | -0.583
GCTAGCAGGCCGTTTGGGTCACTCAATGACGGGC | 0.292

From the supplement of paper PMC6555819
